# Source: PubChem BioAssay (Tox21)
# Values joined by “and” are separate entries in the source; they are usually repeats but may differ in a detail not shown here. Identical values can stand only once. Records with an inconclusive call do not appear. Entries that show only a call come without a potency. The source holds several records for some structures; these can differ, active in one and inactive in another. Active and inactive are the calls of the source. Unless noted, calls come from the whole dose curve; as a rule, active = well fitted curve in the direction sought with a large enough effect in the repeat runs; inconclusive = weak or mixed curves; inactive = no such curve, though single readings can be large; an effect the other way counts as inactive or inconclusive.
# How the values were obtained:
# [1] = qHTS assay for identifying genotoxic compounds that show differential cytotoxicity against isogenic chicken DT40 cell lines with known DNA damage response pathways - Rev3 mutant cell line (AID 743014); note: nearly all actives have a fitted effect of over 55% in size; note: potency is the fitted concentration of half-maximal effect
# [2] = qHTS assay to identify small molecule antagonists of the androgen receptor (AR) signaling pathway - cell viability counter screen (AID 743033; note: nearly all actives have a fitted effect of over 45% in size; note: potency is the fitted concentration of half-maximal effect)
# [3] = qHTS assay to identify small molecule antagonists of the androgen receptor (AR) signaling pathway using the MDA cell line - cell viability counter screen (AID 743041; note: nearly all actives have a fitted effect of over 45% in size)
# Method in brief: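 Cytotoxicity counter screen: MDA-kb2 AR-luc cells, compound + R1881, 16 h, 37C, 0% CO2; CellTiter-Fluor added at 15.5 h, fluorescence read after 30 min.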
# [4] = qHTS assay for identifying genotoxic compounds that show differential cytotoxicity against isogenic chicken DT40 cell lines with known DNA damage response pathways - Rad54/Ku70 mutant cell line (AID 743015); note: nearly all actives have a fitted effect of over 60% in size; note: potency is the fitted concentration of half-maximal effect
# [5] = qHTS assay for identifying genotoxic compounds that show differential cytotoxicity against isogenic chicken DT40 cell lines with known DNA damage response pathways - wild type cell line (AID 743012); note: nearly all actives have a fitted effect of over 60% in size; note: potency is the fitted concentration of half-maximal effect
# Method in brief: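 Endpoint: CellTiter-Glo luminescence, 30 min RT. Cells: wild type DT40, 300/well. Exposure: compounds in DMSO, 40 h, 37 C/5% CO2, after ~0.5 h pre-incubation.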
# [6] = biological target: Androgen receptor (Homo sapiens) (UniProt P10275); assay: qHTS assay to identify small molecule antagonists of the androgen receptor (AR) signaling pathway (AID 743035; active = well fitted inhibition curve with a large enough effect in the signal ratio in the repeat runs, not every such curve was filed as active; the % refers to the signal ratio; note: potency is the fitted concentration of half-maximal effect)
# Method in brief: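 R1881 agonist challenge of a HEK293 UAS-beta-lactamase AR reporter line in the presence of compound (16 h, 37C); signal taken as FRET fluorescence after 2 h with LiveBLAzer B/G substrate at room temperature.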
# [7] = biological target: Androgen receptor (Homo sapiens) (UniProt P10275); assay: qHTS assay to identify small molecule agonists of the androgen receptor (AR) signaling pathway (AID 743036; active = well fitted activation curve with a large enough effect in the signal ratio in the repeat runs, with a control signal flat, not every such curve was filed as active; the % refers to the signal ratio)
# Method in brief: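 AR-bla HEK293 cells, 2,000/well; 4 h preincubation 37C/5% CO2; compound (DMSO) 16 h at 37C; LiveBLAzer B/G FRET substrate 2 h RT; fluorescence intensity read-out.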
# [8] = biological target: Androgen receptor (Homo sapiens) (UniProt P10275); assay: qHTS assay to identify small molecule agonists of the androgen receptor (AR) signaling pathway using the MDA cell line (AID 743040; note: nearly all actives have a fitted effect of over 20% in size)
# Method in brief: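 Luciferase read-out, ONE-Glo, 30 min RT. Cells: MDA-kb2 AR-luc, MMTV promoter with AR and GR response elements. Compound exposure 16 h, 37C, 0% CO2, after 5 h pre-incubation. qHTS agonist mode.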
# [9] = biological target: Androgen receptor (Homo sapiens) (UniProt P10275); assay: qHTS assay to identify small molecule antagonists of the androgen receptor (AR) signaling pathway using the MDA cell line (AID 743042; note: nearly all actives have a fitted effect of over 55% in size)
# Method in brief: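 MDA-kb2 breast carcinoma cells carrying MMTV-luciferase (AR/GR responsive) were co-treated with compounds and the agonist R1881 for 16 h at 37C. Inhibition read as ONE-Glo luminescence; CellTiter-Fluor fluorescence measured in parallel for cytotoxicity.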
# Androgen receptor (Homo sapiens), sequence (P10275 whole entry, looked up): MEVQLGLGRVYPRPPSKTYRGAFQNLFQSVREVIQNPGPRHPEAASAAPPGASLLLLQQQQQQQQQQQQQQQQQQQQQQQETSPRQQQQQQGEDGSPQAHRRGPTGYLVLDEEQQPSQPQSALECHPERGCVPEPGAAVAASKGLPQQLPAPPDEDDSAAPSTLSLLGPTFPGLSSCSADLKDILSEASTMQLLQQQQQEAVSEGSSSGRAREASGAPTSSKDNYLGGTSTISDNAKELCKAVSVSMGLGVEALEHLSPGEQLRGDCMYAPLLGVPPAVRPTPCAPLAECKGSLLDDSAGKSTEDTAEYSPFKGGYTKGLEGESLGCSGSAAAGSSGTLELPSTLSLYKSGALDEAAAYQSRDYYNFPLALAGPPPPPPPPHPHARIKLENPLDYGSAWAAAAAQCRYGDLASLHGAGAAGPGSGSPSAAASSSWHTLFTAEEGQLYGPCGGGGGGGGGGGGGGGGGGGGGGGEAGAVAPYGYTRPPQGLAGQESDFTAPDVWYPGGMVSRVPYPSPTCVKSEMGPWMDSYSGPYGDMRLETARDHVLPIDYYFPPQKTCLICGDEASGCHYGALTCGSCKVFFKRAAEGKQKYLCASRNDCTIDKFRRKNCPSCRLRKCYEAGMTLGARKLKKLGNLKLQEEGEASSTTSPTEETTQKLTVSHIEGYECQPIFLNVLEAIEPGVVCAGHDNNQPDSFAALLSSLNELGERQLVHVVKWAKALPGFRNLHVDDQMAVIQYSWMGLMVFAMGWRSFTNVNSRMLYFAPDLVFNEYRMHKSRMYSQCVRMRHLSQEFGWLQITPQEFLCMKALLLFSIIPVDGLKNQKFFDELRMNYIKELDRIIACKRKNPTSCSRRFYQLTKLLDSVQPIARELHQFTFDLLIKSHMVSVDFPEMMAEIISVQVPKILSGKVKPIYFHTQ
structure (smiles),measurement,setting,value
O=S(=O)(O)c1ccc(O)c2ncccc12,Potency,[1],inactive
same,Potency,[2],inactive
same,Potency,[3],inactive
C=CC(=O)OCCOC(=O)CCC(=O)O,Potency,[1],inactive
same,Potency,[4],inactive
same,Potency,[2],inactive
same,Potency,[3],inactive
Cc1ccccc1N=Nc1ccc(N=Nc2c(O)ccc3ccccc23)c(C)c1,Potency,[1],inactive
same,Potency,[2],inactive
same,Potency,[3],inactive
C=CC(=O)OCC(C)OCC(C)OCC(C)OC(=O)C=C (stereo not drawn),Potency,[1],19.3 µM (active)
same,Potency,[4],17.2 µM (active)
same,Potency,[2],54.9 µM (active)
same,Potency,[3],inactive
CCN(CC)C(C)CN1c2ccccc2Sc2ccccc21 (stereo not drawn),Potency,[1],inactive
same,Potency,[2],inactive
CN(C)C/C=C(/c1ccc(Br)cc1)c1cccnc1,Potency,[2],inactive
same,Potency,[3],inactive
CCCCOc1ccc(CC(=O)NO)cc1,Potency,[1],12.7 µM (active)
same,Potency,[2],inactive
same,Potency,[3],inactive
CC(C)(C)c1ccc(S)cc1,Potency,[2],inactive
same,Potency,[3],inactive
CCOC(=O)C1=NN(c2ccccc2)C(=O)C1,Potency,[5],inactive
same,Potency,[4],inactive
same,Potency,[2],inactive
same,Potency,[3],inactive
CC/C(=C\C(=N/O)C(N)=O)C(C)[N+](=O)[O-] (stereo not drawn),Potency,[5],30.6 µM (active)
same,Potency,[4],30.6 µM (active)
same,Potency,[2],inactive
CC(=O)O[C@@H]1C(=O)O[C@@H]2[C@H]1OC(=O)[C@@H]2OC(C)=O,Potency,[5],26.6 µM (active)
same,Potency,[4],26.6 µM (active)
same,Potency,[2],inactive
same,Potency,[3],inactive
O=C(O)Cn1c(C(=O)Nc2nc(-c3ccccc3Cl)cs2)cc2ccccc21,Potency,[4],inactive
same,Potency,[2],inactive
same,Potency,[3],inactive
CN(C(=O)CCCOc1ccc2[nH]c(=O)ccc2c1)C1CCCCC1,Potency,[1],inactive
same,Potency,[2],inactive
same,Potency,[3],inactive
C[C@@H](C1=C(CCN(C)C)Cc2ccccc21)c1ccccn1,Potency,[2],inactive
same,Potency,[3],inactive
CN1CCN(C2=Nc3cc(Cl)ccc3Nc3ccccc32)CC1,Potency,[5],21.1 µM (active)
same,Potency,[4],26.6 µM (active)
same,Potency,[2],inactive
same,Potency,[3],inactive
COCCO,Potency,[5],inactive
same,Potency,[4],inactive
same,Potency,[3],inactive
CCOc1nc2cccc(C(=O)O)c2n1Cc1ccc(-c2ccccc2-c2nn[nH]n2)cc1,Potency,[1],inactive
same,Potency,[4],29.8 µM (active)
same,Potency,[2],inactive
same,Potency,[6],inactive
same,outcome,[7],inactive
same,Potency,[8],inactive
same,Potency,[3],inactive
same,Potency,[9],inactive
CCCCC(CC)(CO)CO,Potency,[4],inactive
same,Potency,[2],inactive
same,Potency,[3],inactive
CC[C@H](C)[C@@H](C(=O)O)n1sc2ccccc2c1=O,Potency,[5],inactive
same,Potency,[3],inactive
Oc1ccc(O)c2c(O)cccc12,Potency,[5],inactive
same,Potency,[4],inactive
same,Potency,[2],inactive
CCCCCCCCCCCCC(=O)O,Potency,[5],inactive
same,Potency,[4],inactive
CC(C)(C)c1cc(CO)cc(C(C)(C)C)c1O,Potency,[1],27.8 µM (active)
same,Potency,[4],22.1 µM (active)
same,Potency,[3],inactive
CC[C@]12CCCN3CCc4c(n(c5ccccc45)C(=O)C1)[C@@H]32,Potency,[5],4.52 µM (active)
same,Potency,[4],7.17 µM (active)
same,Potency,[2],inactive
same,Potency,[6],9.1 µM (active)
same,Potency,[8],inactive
same,Potency,[3],inactive
same,Potency,[9],inactive
Cc1cc(O)ccc1N,Potency,[5],13.8 µM (active)
same,Potency,[4],9.74 µM (active)
same,Potency,[8],inactive
CCCCC(CC)COCCCN (stereo not drawn),Potency,[1],60.4 µM (active)
same,Potency,[3],inactive
Nc1cnn([C@@H]2O[C@H](CO)[C@@H](O)[C@H]2O)c(=O)n1,Potency,[4],6.12 µM (active)
same,Potency,[2],inactive
O=C(O)Cc1cc(I)c(Oc2ccc(O)c(I)c2)c(I)c1,Potency,[1],inactive
same,Potency,[4],inactive and 54.5 µM (active)
same,Potency,[2],inactive
same,Potency,[3],inactive
CCc1nn(C2CCCCC2)c2cc(C3(C#N)CCC(C(=O)O)CC3)ccc12 (stereo not drawn),Potency,[4],61.1 µM (active)
same,Potency,[3],inactive
COC(=O)CSc1cc(N=c2sc(=O)n3n2CCCC3)c(F)cc1Cl,Potency,[2],inactive
same,Potency,[8],inactive
same,Potency,[9],inactive
CC1(C)CCC(C)(C)c2cc(NC(=O)c3ccc(C(=O)O)cc3)ccc21,Potency,[5],26.6 µM (active)
same,Potency,[4],23.7 µM (active)
same,Potency,[2],inactive
CC(=O)/C=C/C1C(C)=CCCC1(C)C (stereo not drawn),Potency,[4],inactive
same,Potency,[3],inactive
CCCCCC(CO)CCC (stereo not drawn),Potency,[5],inactive
same,Potency,[4],inactive
S=C(S)NCCNC(=S)S,Potency,[5],inactive
same,Potency,[4],inactive
same,Potency,[3],inactive
